# Experimental data taken from the supplement of paper PMC6555819.
# Experiments:
# Assay in all cases: PBM binding z-score (relative to random genomic background probes); higher = stronger binding; sequences stand for … in GC…GCGATTGACAGCGTAGAATGAAGG
# [1] = test system: FXR:RXRa (NR concentration 270 nM, RXRa partner concentration 90 nM)
# Method in brief: (§1)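 Scanned fluorescence from custom Agilent 4×180K protein-binding microarrays was regression-normalized. Binding z-scores use random background probes as reference. Ligand-free nuclear receptor dimers were incubated on the arrays for 1 h and detected with antibodies against each partner (one per run).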
# [2] = test system: LXRa:RXRa (NR concentration 270 nM, RXRa partner concentration 90 nM)
# Method in brief: as §1
# [3] = test system: LXRa homodimer (NR concentration 270 nM)
# Method in brief: as §1
# [4] = test system: LXRb:RXRa (NR concentration 270 nM, RXRa partner concentration 90 nM)
# Method in brief: as §1
# [5] = test system: LXRb homodimer (NR concentration 270 nM)
# Method in brief: as §1
# [6] = test system: PPARa:RXRa (NR concentration 270 nM, RXRa partner concentration 90 nM)
# Method in brief: as §1
# [7] = test system: PPARg:RXRa (NR concentration 180 nM, RXRa partner concentration 90 nM)
# Method in brief: as §1
# [8] = test system: PPARg:RXRa 270nM:90nM, anti-RXR (NR concentration 270 nM, RXRa partner concentration 90 nM)
# Method in brief: as §1
# [9] = test system: PPARg:RXRa 30nM:10nM, anti-RXR (NR concentration 30 nM, RXRa partner concentration 10 nM)
# Method in brief: as §1
# [10] = test system: PPARg:RXRa 90nM:30nM, anti-RXR (NR concentration 90 nM, RXRa partner concentration 30 nM)
# Method in brief: as §1
# [11] = test system: PPARg:RXRa DBDmut IVT, anti-RXR (DBD mutation: RXRa K156A/R161A, NR concentration 270 nM, RXRa partner concentration 90 nM)
# Method in brief: as §1
# [12] = test system: PPARg:RXRa IVT, anti-PPARg (NR concentration 270 nM, RXRa partner concentration 90 nM)
# Method in brief: as §1
# [13] = test system: PPARg DBDmut:RXRa IVT, anti-PPARg (DBD mutation: PPARg1 K132A/R137A, NR concentration 270 nM, RXRa partner concentration 90 nM)
# Method in brief: as §1
# [14] = test system: PPARg DBDmut IVT, anti-PPARg (DBD mutation: PPARg1 K132A/R137A, NR concentration 270 nM)
# Method in brief: as §1
# [15] = test system: PPARg homodimer (NR concentration 180 nM)
# Method in brief: as §1
# [16] = test system: PXR:RXRa (NR concentration 270 nM, RXRa partner concentration 90 nM)
# Method in brief: as §1
# [17] = test system: PXR homodimer (NR concentration 270 nM)
# Method in brief: as §1
# [18] = test system: RARa:RXR (NR concentration 270 nM, RXRa partner concentration 90 nM)
# Method in brief: as §1
# [19] = test system: RARa homodimer (NR concentration 270 nM)
# Method in brief: as §1
# [20] = test system: RARb:RXRa (NR concentration 270 nM, RXRa partner concentration 90 nM)
# Method in brief: as §1
Sequence,PBM binding z-score [1],PBM binding z-score [2],PBM binding z-score [3],PBM binding z-score [4],PBM binding z-score [5],PBM binding z-score [6],PBM binding z-score [7],PBM binding z-score [8],PBM binding z-score [9],PBM binding z-score [10],PBM binding z-score [11],PBM binding z-score [12],PBM binding z-score [13],PBM binding z-score [14],PBM binding z-score [15],PBM binding z-score [16],PBM binding z-score [17],PBM binding z-score [18],PBM binding z-score [19],PBM binding z-score [20]
CCGACTGGGGCAGAAAGGTTACCAGACCATCCGG,0.0987,0.481,-0.312,0.525,-1.23,2.1,1.47,2.61,0.619,2.04,1.28,2.02,-0.764,-1.01,0.446,0.737,-0.356,1.47,-0.579,1.89
CCTGCTATGTCATGGTCAGCTAATCTACAGTATG,0.128,-0.0634,-0.269,-0.0445,-0.226,-0.318,0.0811,-0.104,0.0801,0.346,0.893,0.445,0.205,0.546,-0.0268,-0.217,-0.359,-0.187,-0.218,0.913
TCGAGTAGGTTACCCATGGGGCATTCAGCTTTCT,0.292,1.66,-0.443,0.752,-0.79,1.09,0.462,1.36,1.23,1.18,2.81,2.66,-0.222,-0.778,-0.0262,0.0585,-0.728,0.457,-0.95,0.891
GATACAGGGTTAGCTAGAGGCCAGAGTATGGAAA,0.0111,0.711,-0.451,0.181,-0.961,0.87,0.379,0.0848,-0.37,-0.205,-0.257,0.231,-0.237,-1.22,0.107,0.293,-0.052,0.625,-0.595,1.07
CAAACTAGGTAACCGGAAGGTCAAAGTCCGCATG,4.07,3.94,3.88,3.43,0.672,4.48,4.83,4.98,2.22,4.2,6.68,6.36,1.05,1.34,3.53,3.95,1.57,4.88,1.78,3.35
GCATATAGTTAATACAAGGTGAAAGTCCGATTGT,0.799,0.553,0.623,0.44,-0.202,0.488,0.801,0.639,0.496,0.653,0.418,0.597,0.14,1.15,0.564,0.322,0.372,0.691,0.956,0.235
AGAATGAGGTAATTAAGATCAGGGAATTGCGGTC,0.0653,0.204,-0.0232,-0.116,-0.24,0.241,0.544,0.141,-0.00971,-0.0571,2.2,1.37,0.265,-0.0371,-0.649,-0.0568,0.153,0.224,-0.15,0.0669
GATACAGGGTCAGCTAGAGCCCAGAGTATGGAAA,4.49,2.36,-0.499,2.18,-0.471,4.59,3.94,3.29,0.917,2.03,0.771,2.13,-0.422,-0.697,1.06,1.83,-0.197,2.74,-0.316,3.81
CGTCAAAGTTCATCTAAGGTAACGTAAAGCACGC,6.89,6.38,4.65,4.03,2.11,4.73,4.57,5.27,2.69,4.22,0.47,1.89,0.673,1.11,3.01,5.51,5.77,3.97,1.85,4.78
CCTACTGGGCCATCATGTCATTGATATCAACGTT,-0.0902,-0.142,-0.139,0.0528,-0.132,0.932,1.49,2.01,0.718,1.35,4.06,4.28,0.246,0.754,0.785,-0.129,0.119,0.097,-0.0554,0.332
TGTGCTAGGTCAACGATGGTCAGCTAATCTGCTA,3.38,2.67,-0.0277,1.54,0.116,3.1,2.68,2.4,0.195,1.68,2.94,4.09,0.203,0.0393,1.1,1.4,-0.379,1.85,-0.241,4.15
TCTAGTTGCTCACGGAGGTCACACACGACGGGTA,2.59,3.1,1.86,3.22,0.53,3.62,1.55,2.79,3.16,2.76,1.58,2.24,0.833,0.565,2.53,4,0.832,4.2,0.559,3.25
CAAACTAGGACACGAAAGGTCAAAGTCGAATGAC,5.33,5.73,6.38,5.43,1.98,5.8,6.54,6.27,3.92,5.63,6.64,6.94,2.48,3.31,4.51,5.64,1.78,6.19,3.15,4.52
CCGACTGGGGCAAAAAGGTTACCATACCATCCGG,0.468,0.384,-0.0503,1.14,-0.735,2.38,1.48,1.95,0.214,1.25,2.47,2.82,-0.595,-1.12,0.536,1.1,-0.0306,1.87,0.158,2.05
